Bioassay records deposited in PubChem BioAssay by National Center for Advancing Translational Sciences (NCATS).
Most compounds without a hit are left out; they make up all but 2.5% or so of the library.
TrxR1 substrate: qHTS Assay for Substrates of Mammalian Selenoprotein Thioredoxin Reductase 1 (TrxR1): qHTS. Thioredoxin reductase 1, cytoplasmic (Rattus norvegicus), O89049. purified TrxR1 substrate turnover, NADPH consumption readout. Potency, µM (highest dose often 114 µM). 0.01% of 390,000 active. AID 588456, 2011; note: nearly all actives have a fitted effect of over 50% in size
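Rat TrxR1, dispensed at 90 nM, was prereduced with 400 uM NADPH (final) for 5 min at ~22 deg C, then incubated with compound 15 min before 400 uM selenite. A first-read NADPH fluorescence drop versus no-compound background flagged substrates.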
miR-21 reporter: qHTS Assay for Modulators of miRNAs and/orActivators of miR-21; 340,000 tested, under 10 active; HeLa miR-21 FLuc reporter, luciferase, 48 h; Potency, µM (titrated, usually from 38.3 µM), hits mostly activators; AID 2288, 2010;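 note: miR-21 action dims this reporter so a rising signal means less miR-21 action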
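Luminescence from a firefly luciferase reporter carrying a miR-21 binding site downstream, stably expressed under a CMV promoter in HeLa cells that make miR-21 endogenously, reports miRNA modulation after 48 h compound exposure up to approximately 40uM final.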
rTrxR1 inhibitor: qHTS Assay for Inhibitors of Mammalian Selenoprotein Thioredoxin Reductase 1 (TrxR1): qHTS | Thioredoxin reductase 1, cytoplasmic (Rattus norvegicus), O89049 | recombinant rTrxR1, NADPH fluorescence consumption, selenite substrate | 1% of 390,000 active | Potency, µM (titrated, usually from 114 µM), actives largely listed as inhibitors; note: nearly all actives have a fitted effect of over 65% in size
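Rat TrxR1 (90 nM in the dispensed reagent) was pre-reduced with 400 uM NADPH for 5 min at room temperature, then incubated with compound for 15 min. After 400 uM selenite was added, NADPH fluorescence (Ex 340/Em 450 nm) was followed for 8 min.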
ClpP mod: qHTS Assay for Activators of ClpP. AID 651965, 2013. purified B. subtilis ClpP, FRET peptide cleavage, 20 min. 1.9% of 340,000 active. Potency, µM (titrated, usually from 57.5 µM). ATP-dependent Clp protease proteolytic subunit (Bacillus subtilis (strain 168)), P80244; active = well fitted falling curve with a large enough effect; inconclusive = small, poorly fitted or top-dose-only effect; inactive = no such curve, though single readings can be large or run the other way; note: the source files actives as falling curves though it sought activators and does not explain the sign; nearly all actives have a fitted effect of over 65% in size
Target sequence (P80244 whole entry, looked up): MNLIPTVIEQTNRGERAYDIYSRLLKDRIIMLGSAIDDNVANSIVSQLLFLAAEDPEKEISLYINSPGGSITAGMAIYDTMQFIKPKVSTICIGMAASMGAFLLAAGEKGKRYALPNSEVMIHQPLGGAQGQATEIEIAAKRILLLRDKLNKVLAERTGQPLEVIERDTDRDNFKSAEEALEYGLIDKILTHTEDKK
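Buffer: 100 mM Tris/HCl pH8, 100 mM KCl, 0.05% low protease BSA, 2.5% glycerol, 0.01% Tween-20. ClpP 10 microg/mL final; 20 min RT; delta FRET normalized to ADEP and DMSO controls.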
Anesthetic bind: qHTS Assay for Identification of Novel General Anesthetics; Ferritin light chain (Equus caballus), P02791; apoferritin/1-aminoanthracene competitive binding, fluorescence; Potency, µM (top dose mostly 77.5 µM), most hits filed as inhibitors; 0.074% of 350,000 active; AID 485281, 2010; note: nearly all actives have a fitted effect of over 20% in size
Target sequence (P02791 2-175 limits assumed): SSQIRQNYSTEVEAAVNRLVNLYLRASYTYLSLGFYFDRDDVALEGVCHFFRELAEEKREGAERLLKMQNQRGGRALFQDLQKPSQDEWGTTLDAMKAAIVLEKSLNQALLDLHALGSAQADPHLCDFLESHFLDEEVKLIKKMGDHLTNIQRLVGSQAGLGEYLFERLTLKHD
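Horse-spleen apoferritin (10 uM) was mixed with 50% saturated 1-aminoanthracene in PBS, exposed to compounds for 10 min at room temperature, and read for fluorescence (ex 380 nm, em 535 nm). Competitive displacement was fitted with a four-parameter Hill equation.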
Each line names hits and unclear results; the compound was inactive in the other large screens. Unless noted, calls come from the whole dose curve; as a rule, active = well fitted curve in the direction sought with a large enough effect; inconclusive = small, poorly fitted or top-dose-only effect, or another doubt; inactive = no such curve, though single readings can be large; an effect the other way counts as inactive or inconclusive.

Cc1ccc(N(Cc2cc3cc(C)ccc3[nH]c2=O)S(=O)(=O)c2ccccc2)cc1	ClpP mod 28µM
Cn1c(=O)c(=O)n(C)c2cc(N3CCCC3)c(NC(=O)c3ccc(C(C)(C)C)cc3)cc21	rTrxR1 inhibitor inconclusive, ClpP mod 35µM
NC(=O)CSc1nc2c(oc3ccccc32)c(=O)n1-c1ccccc1F	none
COC(=O)COc1cc(C)cc2oc(=O)c(CC(=O)OC)c(C)c12	ClpP mod 14µM
O=S(=O)(O)Sc1ccccc1	none (no result: TrxR1 substrate, miR-21 reporter, rTrxR1 inhibitor, Anesthetic bind)
CCOC(=O)c1cc(-c2ccccc2)n(CCC(=O)NCCc2ccccc2)c1C	none
COc1ccc(-c2ccc(NS(=O)(=O)c3ccc(F)c(C(F)(F)F)c3)cc2)nn1	none
Cc1ccc(NC(=O)C2CCCN(c3ncnc4c3nc3n4CCCCC3)C2)c(Br)c1 (configuration not stated)	none
c1ccc(CNc2nc3ccccc3c3nc(-c4ccccc4)nn23)cc1	ClpP mod 25µM
CC(C)c1ccc(NC(=O)CN2C(=O)COc3ccc(S(=O)(=O)N4CCCCCC4)cc32)cc1	none
O=C(C1CCCO1)N1CCN(C(=S)Nc2ccccc2C(F)(F)F)CC1 (configuration not stated)	none
CC(C)Oc1ccc(CNS(=O)(=O)c2ccc3c(c2)C(C)(C)C(=O)N3C)cc1	none
CCOC(=O)N/N=C/c1cn(CCCOc2ccccc2)c2ccccc12	ClpP mod 28.2µM
CN(c1ccccc1)S(=O)(=O)c1ccc(NC(=O)c2ccc(-c3ccccc3)cc2)cc1	ClpP mod 25µM
Cc1ccc(-c2nc3cnccn3c2Nc2ccc(C(C)C)cc2)o1	rTrxR1 inhibitor 13µM (no result: miR-21 reporter, Anesthetic bind)
CCOC(=O)COc1ccc2c(c1)C(=O)CC(C)(C)O2	ClpP mod 28µM
CCOC(=O)c1sc(Nc2nc3cc4c(cc3s2)OCO4)cc1C	ClpP mod 28.2µM
O=C(CSc1nc2[nH]c(=O)cc(O)c2s1)Nc1nccs1	ClpP mod 32µM (no result: miR-21 reporter, Anesthetic bind)
CCCCN(CCC(=O)O)c1ccc(/C=C/c2ccnc3ccccc23)cc1	none (no result: miR-21 reporter, Anesthetic bind)
O=C1CC(c2ccccc2)Sc2ccccc2N1Cc1ccccc1F (configuration not stated)	none
COc1ccc(CNC(=O)CCc2nc(-c3ccc(C)cc3)no2)c(OC)c1	Anesthetic bind inconclusive
O=C(N/N=C/c1ccc([N+](=O)[O-])s1)c1ccccc1Br	miR-21 reporter inconclusive, rTrxR1 inhibitor 20µM, Anesthetic bind inconclusive
CC(C)c1ccc(Nc2nc(CC(=O)O)cs2)cc1	Anesthetic bind inconclusive
Cc1cc(Nc2cccc(Cl)c2)nc2ccc(NC(=O)c3ccc(F)cc3Cl)cc12	ClpP mod 28µM
COc1ccc2oc(C(=O)OCC(=O)Nc3ccccc3)c(C)c2c1	ClpP mod 28.2µM
CCNc1cc2n(c(=O)n1)CCc1cc(OC)c(OC)cc1-2	ClpP mod 28.2µM
O=C1CCCN1CCCNc1ncnc2c1[nH]c1ccc(Cl)cc12	ClpP mod 25µM
CC1(C)CC(N2CCOCC2)=CC(=S)N1	none (no result: TrxR1 substrate, miR-21 reporter, rTrxR1 inhibitor, Anesthetic bind)
NS(=O)(=O)c1ccc(NC(=S)NC(=O)c2cccs2)cc1	rTrxR1 inhibitor 11µM
CCCOC(=O)c1ccc(NC(=O)C2C3C=CC(O3)C2C(=O)O)cc1 (configuration not stated)	rTrxR1 inhibitor 40µM
Cc1c(SCCO)c(=O)[nH]c2cc3c(cc12)OCO3	ClpP mod 25µM
COc1ccc(-c2cc(C(F)(F)F)nc(SCC(=O)NCc3cnn(C)c3C)n2)cc1OC	ClpP mod 28µM
O=c1[nH]c2ccccc2cc1CN(c1ccccc1)S(=O)(=O)c1ccccc1	ClpP mod 32µM
Cc1ccc2c(CC(=O)Nc3cc(C(F)(F)F)ccc3Cl)coc2c1C	none
CCOC(=O)c1cc2c(=O)n3ccccc3nc2n(Cc2ccco2)c1=NC(=O)c1cccc(Br)c1	rTrxR1 inhibitor 4µM
Cc1cc(=O)oc2cc(Oc3ncccc3[N+](=O)[O-])ccc12	none
COc1ccccc1CNC(=O)CSc1nc(-c2ccc(OC)c(OC)c2)cc(C(F)(F)F)n1	ClpP mod 28µM
Cc1ccc(-c2nc3ccccn3c2Nc2ccccc2C)o1	rTrxR1 inhibitor inconclusive (no result: miR-21 reporter, Anesthetic bind)
Cc1ccc2oc(-c3ccccc3)nc2c1	ClpP mod 14µM
O=[N+]([O-])C(=C1Nc2ccccc2N1)C(Cl)=C(Cl)Cl	rTrxR1 inhibitor 11µM
O=C(Oc1cc(-c2ccccc2)no1)c1ccc(Cl)cc1	ClpP mod 40µM
Cc1ccc(NC(=O)c2c(C)oc3ccc(O)c(CN4CCN(Cc5ccccc5)CC4)c23)cc1	none
CCOC(=O)c1cc2c(=O)n3ccccc3nc2n(Cc2ccccc2Cl)c1=N	none (no result: TrxR1 substrate, rTrxR1 inhibitor, ClpP mod)
CCC(C)(C)n1nnnc1C(c1cc2cc3c(cc2[nH]c1=O)OCO3)N1CCN(C)CC1 (configuration not stated)	ClpP mod 8.91µM
O=C(O)c1cccc(N2CCCC2=O)c1	none
O=C(CC(Sc1ccc(Br)cc1)C(=O)O)c1ccc(Br)cc1 (configuration not stated)	none (no result: TrxR1 substrate, rTrxR1 inhibitor, ClpP mod)
COc1ccc(CCNC(=S)N2CCC(Cc3ccccc3)CC2)cc1OC	ClpP mod 7.94µM
O=C(CCl)N1c2ccccc2SCC1c1ccccc1 (configuration not stated)	miR-21 reporter inconclusive, rTrxR1 inhibitor 1.3µM
CCCn1nc([N+](=O)[O-])c(C(C#N)c2nc3ccccc3s2)c(Cl)c1=O (configuration not stated)	miR-21 reporter inconclusive, rTrxR1 inhibitor 1.6µM, Anesthetic bind inconclusive
CCOc1ccc(N(Cc2cc3ccc(C)cc3[nH]c2=O)S(=O)(=O)c2ccccc2)cc1	ClpP mod 32µM
CCOC(=O)N1CCN(C(=O)COc2ccc3c(c2)C(=O)CC(C)(C)O3)CC1	none
O=C1C(c2ccccc2)CN1Cc1ccccc1 (configuration not stated)	none (no result: TrxR1 substrate, miR-21 reporter, rTrxR1 inhibitor, Anesthetic bind)
COc1ccc(-c2cc(C(F)(F)F)nc(SCC(=O)NCc3cccs3)n2)cc1	ClpP mod 35µM
CCOc1ccc(NC(=O)Nc2nnc(CC)s2)cc1	ClpP mod 28µM
CCOc1ccc2c(c1)C(C)=CC(C)(C)N2	none (no result: miR-21 reporter)
CCOc1ccc(/C=C/c2nc(C#N)c(Nc3ccc(OC)cc3)o2)cc1	none
O=C(CSc1nnc(-c2ccco2)n1Cc1ccccc1)c1ccccc1	none
CCOC(=O)c1cc2c(=O)n3ccccc3nc2n(Cc2ccco2)c1=NC(=O)c1ccc(C)c(C)c1	rTrxR1 inhibitor inconclusive
